The text below walks through data of PMC4336329 (PLoS ONE, 2015).

In all, about 310,000 compounds went through this assay and about 14,000 (4.5%) showed an effect of 50% or more. Effects have a minus sign here. This is one part of a sample in which strong results are shown more often than they occur.
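Also: peak tail current of the secondary pulse compared with the same well before compound.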

human ether-à-go-go-related gene (hERG) potassium channel, sequence (Q12809 whole entry, looked up): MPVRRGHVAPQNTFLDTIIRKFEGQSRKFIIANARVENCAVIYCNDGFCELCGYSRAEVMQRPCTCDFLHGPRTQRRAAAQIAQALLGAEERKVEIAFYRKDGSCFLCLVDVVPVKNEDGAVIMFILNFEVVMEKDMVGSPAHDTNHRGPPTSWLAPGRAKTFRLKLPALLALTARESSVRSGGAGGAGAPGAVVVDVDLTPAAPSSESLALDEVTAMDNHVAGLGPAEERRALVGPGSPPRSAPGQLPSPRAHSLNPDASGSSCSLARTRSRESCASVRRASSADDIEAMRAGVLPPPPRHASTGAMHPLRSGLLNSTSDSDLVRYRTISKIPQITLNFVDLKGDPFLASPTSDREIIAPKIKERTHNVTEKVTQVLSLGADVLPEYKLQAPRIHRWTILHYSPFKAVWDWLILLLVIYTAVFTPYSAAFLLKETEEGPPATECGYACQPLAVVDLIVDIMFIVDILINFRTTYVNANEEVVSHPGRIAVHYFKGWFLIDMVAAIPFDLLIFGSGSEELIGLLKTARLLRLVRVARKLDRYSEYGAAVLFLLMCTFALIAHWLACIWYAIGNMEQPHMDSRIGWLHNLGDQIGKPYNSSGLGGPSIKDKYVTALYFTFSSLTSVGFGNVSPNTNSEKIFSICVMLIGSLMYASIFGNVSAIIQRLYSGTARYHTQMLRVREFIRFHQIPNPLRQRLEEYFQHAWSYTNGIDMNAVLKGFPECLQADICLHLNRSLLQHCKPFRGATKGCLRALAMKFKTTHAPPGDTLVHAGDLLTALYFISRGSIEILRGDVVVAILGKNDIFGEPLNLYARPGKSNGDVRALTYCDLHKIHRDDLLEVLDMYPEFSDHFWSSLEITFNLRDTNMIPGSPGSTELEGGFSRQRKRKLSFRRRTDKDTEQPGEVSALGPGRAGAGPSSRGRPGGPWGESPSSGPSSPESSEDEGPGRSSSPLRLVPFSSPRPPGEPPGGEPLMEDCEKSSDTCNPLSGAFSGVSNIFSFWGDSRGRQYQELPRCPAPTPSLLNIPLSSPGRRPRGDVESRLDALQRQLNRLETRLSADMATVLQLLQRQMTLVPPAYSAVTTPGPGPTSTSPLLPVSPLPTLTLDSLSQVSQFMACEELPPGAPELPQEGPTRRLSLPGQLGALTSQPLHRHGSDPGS

This assay has as its target human ether-à-go-go-related gene (hERG) potassium channel (human, UniProt Q12809). As to the kind of experiment: primary screen, population patch clamp on CHO cells stably expressing hERG; higher = less effect of the substance.
Regarding `Cc1ccc(S(=O)(=O)N2CCOCC2)cc1NC(=O)COC(=O)CCC(=O)c1cccs1`, the “hERG current change (%, negative = inhibition) at 10uM” value is reported as -13.8%.
`OC(CCCN1CCC(O)(c2ccc(Cl)cc2)CC1)c1ccc(F)cc1` (centres unmarked): the “hERG current change (%, negative = inhibition) at 10uM” value is listed as -75.7%.
As to `O=C(CSc1ccccc1Cl)N1CCC(c2nc3ccccc3s2)CC1`, the “hERG current change (%, negative = inhibition) at 10uM” value is listed as -7.4%.
For `O=C(N/N=C/c1ccc(O)cc1)c1cc(-c2ccccc2)nc2ccccc12`, the “hERG current change (%, negative = inhibition) at 10uM” value is listed as 11.2%.
Take `O=C1c2ccccc2S(=O)(=O)c2cc(C(=O)N3CCCC3)ccc21`: the “hERG current change (%, negative = inhibition) at 10uM” value came out at -1.93%.
As to `CCOC(=O)NC1(C(F)(F)F)N=C(c2ccccc2)NC1=O` (centres unmarked), the “hERG current change (%, negative = inhibition) at 10uM” value was 4.77%.
Take `COc1ccc(CCN=C2SCC(=O)N2C)cc1OC`: the “hERG current change (%, negative = inhibition) at 10uM” value is on record as -4.8%.
In the case of `Cc1ccc(CSc2ncnc3c2cnn3-c2ccc(C)cc2)cc1`, the “hERG current change (%, negative = inhibition) at 10uM” value is listed as 30.7%.
As to `C/C(=N\NC(=O)c1cc(-c2cccnc2)nc2ccccc12)c1ccccc1O`, the “hERG current change (%, negative = inhibition) at 10uM” value is given as 0.355%.
On to `CCc1ccc(CN2CCCC(CCC(=O)N3CCN(c4ccccn4)CC3)C2)o1` (centres unmarked), for which the “hERG current change (%, negative = inhibition) at 10uM” value is on record as -58.7%.
The same measure for `O=C(CCCC(=O)N(CC(=O)NC1CCCC1)c1ccc(F)c(Cl)c1)Nc1ccccn1`: -9.24%; for `Cn1c(-c2cccc([N+](=O)[O-])c2)cnc1NCc1cccc(F)c1.O=C(O)C(=O)O`: -54.1%.
For `CCOc1cc(C(=O)N/N=C(\C)Cc2ccc(OC)cc2)cc(OCC)c1OCC`, the “hERG current change (%, negative = inhibition) at 10uM” value was -3.15%.
On to `COc1ccccc1NCCC(=O)OCC(=O)NCc1ccco1`, for which the “hERG current change (%, negative = inhibition) at 10uM” value came to 23.7%.
For the compound `O=C1c2ccccc2C(=O)N1CCCCN(C(=O)c1ccc(Cl)s1)c1ccc(Cl)cc1`, the “hERG current change (%, negative = inhibition) at 10uM” value is recorded as 8.41%.
The same measure for `O=C(CN1CCCCC1)N/N=C/c1ccc(Cl)cc1`: -66.9%; for `OC1CCN(Cc2cn(Cc3ccccc3)nc2-c2cc3ccccc3o2)CC1`: -50.7%; for `COc1ccccc1N1CCN(C(=O)c2ccc(-c3ccccc3)cc2)CC1`: -5.25%.
In the case of `CCOC(=O)C1CCN(C(=O)c2cc(-c3ccncc3)nc3ccccc23)CC1`, the “hERG current change (%, negative = inhibition) at 10uM” value is given as -67.2%.
On to `Nc1nc(NCc2ccccc2)nc(NCc2ccccc2)c1[N+](=O)[O-]`, for which the “hERG current change (%, negative = inhibition) at 10uM” value is recorded as 16.2%.
Regarding `CCOc1ccc(/C=N/NC(=O)c2cc(-c3cccn3C)n[nH]2)cc1`, the “hERG current change (%, negative = inhibition) at 10uM” value is given as 5.27%.
For `Cc1ccccc1C(=O)c1cccn1CC(=O)NCc1ccccc1`, the “hERG current change (%, negative = inhibition) at 10uM” value is on record as 21.7%.
With `Cc1ccc(-c2c(C#N)c(N)n(-c3ccccc3)c(=O)c2C#N)cc1`, the “hERG current change (%, negative = inhibition) at 10uM” value is 20.3%.
Take `Cn1c(=O)n(C)c2cc(N3CCOCC3)c(NC(=O)c3ccc(F)cc3)cc21`: the “hERG current change (%, negative = inhibition) at 10uM” value is -8.15%.
For `Cc1ccc(S(=O)(=O)N2CCOCC2)cc1NC(=O)COC(=O)Cc1cccs1`, the “hERG current change (%, negative = inhibition) at 10uM” value is given as -62.8%.
Turning to `Cc1cc(NC(=O)c2cc(-c3ccccc3Cl)nc3ccccc23)no1`, the “hERG current change (%, negative = inhibition) at 10uM” value is -0.229%.
Regarding `COc1ccc(C(=O)C2CCCN(C(=O)c3cccnc3OC)C2)cc1F` (centres unmarked), the “hERG current change (%, negative = inhibition) at 10uM” value is recorded as -4.56%.
Next, `Cc1nnc2ccc(N3CCN(c4ccccn4)CC3)nn12`: -57%; `O=C(NCCCc1ccccc1)c1cc([N+](=O)[O-])ccc1Cl`: -12.3%.
On to `CC(=O)Nc1ccc(CN2CCN(c3cccc(C(F)(F)F)c3)CC2)cc1`, for which the “hERG current change (%, negative = inhibition) at 10uM” value turned out to be -38%.
With `COc1ccc(C(=O)C2CCCN(Cc3cccn3-c3nccs3)C2)cc1F` (centres unmarked), the “hERG current change (%, negative = inhibition) at 10uM” value is -83.5%.
For `CCOc1ccc(C(=O)NCC(=O)OCc2c(C)noc2C)cc1OCC`, the “hERG current change (%, negative = inhibition) at 10uM” value is 23.2%.
As for `COc1ccc(-n2nc(C(=O)N3CCN(Cc4ccc5c(c4)OCO5)CC3)c3ccccc3c2=O)cc1`, the “hERG current change (%, negative = inhibition) at 10uM” value stood at -4.87%.
Next, `c1ccc([C@H]2CN3C(=N2)Sc2ccccc23)cc1`: -19.2%; `CC(=O)c1cc(CC=C(C)C)c(O)cc1O`: -3.51%; `CC(=O)CC(=O)NC(=NC1CCCCC1)Nc1nc(C)cc(C)n1`: 7.01%.
Turning to `COc1ccc([C@H]2CC(=O)C=C(c3ccc4c5c(cccc35)CC4)C2)cc1`, the “hERG current change (%, negative = inhibition) at 10uM” value is 16%.
Next, `COc1ccccc1Nc1nc(N)nc(CN2CCN(Cc3ccccc3)CC2)n1`: -73.2%.
For the compound `O=C(CN1CCN(C(=O)C2CCCO2)CC1)Nc1ccc(Cl)cc1` (centres unmarked), the “hERG current change (%, negative = inhibition) at 10uM” value is given as -40.9%.
`CCOC(=O)C1CCCN(C(=O)c2cc3c(-c4cccc(OC)c4)nn(C)c3s2)C1` (centres unmarked): the “hERG current change (%, negative = inhibition) at 10uM” value is -60.7%.
Next, `CCn1cc(C(=O)NCCCN2CCC(C)CC2)c(=O)c2cc(S(=O)(=O)N3CCCC3)ccc21`: -7.61%; `O=C(Nc1cccc(S(=O)(=O)N2CCCC2)c1)c1ccc2c(=O)n3c(nc2c1)CCCCC3`: -57.1%; `Br.FC(F)Oc1ccc(-c2csc(NNC3=NCCCCC3)n2)cc1`: -47.5%.
As for `COc1ccc(C)cc1N(C(=O)COc1cccc(F)c1)c1nc2ccccc2s1`, the “hERG current change (%, negative = inhibition) at 10uM” value is given as -27.2%.
Next, `O=C(NNC(=O)C1CC(=O)N(Cc2ccccc2)C1)c1ccc(F)cc1` (centres unmarked): 2.46%; `COc1cc(SC)ccc1C(=O)N1CCN(c2ccccc2)CC1`: -17.2%; `CCN1C(=O)C(CC(=O)Nc2ccc(OC)cc2)N(CCCN2CCN(c3ccc(OC)cc3)CC2)C1=S` (centres unmarked): -68%.
On to `NC(=O)C1CCN(C2CC(=O)N(Cc3cccs3)C2=O)CC1` (centres unmarked), for which the “hERG current change (%, negative = inhibition) at 10uM” value is 0.931%.
The same measure for `CN(CC(=O)NCC1CCCCC1)CC(=O)Nc1ccccc1Br`: -21.2%; for `CCOc1cc(CNc2nn[nH]n2)ccc1OCC(=O)NC(C)(C)C`: 13.2%.
`CCCCn1c(NC(=O)c2ccc(F)cc2)c(C#N)c2nc3ccccc3nc21`: the “hERG current change (%, negative = inhibition) at 10uM” value is reported as 6.88%.
Turning to `CN(C(=O)/C=C/c1ccccc1)C1CCCCC1`, the “hERG current change (%, negative = inhibition) at 10uM” value is recorded as 1.32%.
The same measure for `COc1cc(Cn2c(=O)c3c(OC)c(C)cnc3n(C)c2=O)cc(OC)c1`: 14.1%; for `COC(=O)c1[nH]c2cc(OC)ccc2c1NC(=O)CCN1CCN(c2ccccc2)CC1`: -67%.
In the case of `CCc1sc(C(=O)Nc2cc(S(=O)(=O)N3CCOCC3)ccc2OC)cc1C`, the “hERG current change (%, negative = inhibition) at 10uM” value was 7.24%.
As for `CC(C)c1cc(-c2cc(-c3ccc(Cl)cc3)on2)nc(NC2CCCC2)n1`, the “hERG current change (%, negative = inhibition) at 10uM” value is listed as 13.3%.
`CCOc1ccccc1Nc1nnc(SC(C)C(=O)Nc2nc(-c3ccccc3)cs2)s1` (centres unmarked): the “hERG current change (%, negative = inhibition) at 10uM” value was 1.46%.
As to `CCSC1=N/C(=C\c2cccc(F)c2)C(=O)S1`, the “hERG current change (%, negative = inhibition) at 10uM” value was 10.4%.
Regarding `CCOc1ccc(S(=O)(=O)N2CCOCC2)cc1[N+](=O)[O-]`, the “hERG current change (%, negative = inhibition) at 10uM” value is given as -52.2%.
Next, `COC(=O)C(Cc1ccccc1)NC(=O)CCc1c[nH]c2ccccc12` (centres unmarked): -8.09%; `COCCOC1CCN(C(=O)C2CCC(=O)N(Cc3cccc(F)c3)C2)CC1` (centres unmarked): 20.1%.
The same measure for `Cc1ccc(-n2cc3ccc([N+](=O)[O-])cc3n2)cc1`: 5.28%.
Turning to `COc1ccc(NC(=O)N2CCCC2)cc1OC`, the “hERG current change (%, negative = inhibition) at 10uM” value is reported as -10.2%.
`C=CCN(c1ccc(C(=O)N(CC)CC)cc1)S(C)(=O)=O`: the “hERG current change (%, negative = inhibition) at 10uM” value turned out to be -4.12%.
Turning to `COc1cc(Cl)c(C)cc1NC(=O)CN1CCN(C(=O)C2CC2)CC1`, the “hERG current change (%, negative = inhibition) at 10uM” value is on record as -59.6%.
Take `COc1ccc(C(=O)N/N=C/c2ccc(OC)c(CN3CCN(c4ccc(F)cc4)CC3)c2)cc1`: the “hERG current change (%, negative = inhibition) at 10uM” value was -74.2%.
Next, `O=C(Nc1cc(S(=O)(=O)N2CCOCC2)ccc1N1CCOCC1)c1ccc(S(=O)(=O)N2CCCCC2)cc1`: -1.72%; `Cc1ccc(C(C)NC(=O)Cc2cccs2)c(C)c1` (centres unmarked): -9.26%; `COc1ccccc1C(=O)N1CCC(N2CCN(c3ccccc3)CC2)CC1`: -8.58%.
For the compound `O=C(NCC(=O)N1CCN(c2ccccn2)CC1)c1ccc(Br)o1`, the “hERG current change (%, negative = inhibition) at 10uM” value was determined as -15.3%.
With `O=C(Cc1cccc(F)c1)N1CCCC(CO)(Cc2ccc(F)cc2F)C1` (centres unmarked), the “hERG current change (%, negative = inhibition) at 10uM” value is -9.84%.
Turning to `O=C(COc1ccc(Cl)cc1)Nc1ccccc1Cl`, the “hERG current change (%, negative = inhibition) at 10uM” value is 3.26%.
Regarding `CCN1CCN(CCCNC(=O)c2ccc3c(Cl)c4c(nc3c2)CCCC4)CC1`, the “hERG current change (%, negative = inhibition) at 10uM” value is listed as -46.8%.
On to `O=C(CCC(=O)N(CC(=O)NC1CCCC1)Cc1ccccc1Cl)Nc1nccs1`, for which the “hERG current change (%, negative = inhibition) at 10uM” value turned out to be -16.1%.
For the compound `O=C(O)C1CCN(C(=O)c2ccco2)CC1`, the “hERG current change (%, negative = inhibition) at 10uM” value was found to be 9.94%.
Take `Cc1ccc(-n2nnnc2-c2cnc(N3CCCC3)nc2C(F)(F)F)cc1`: the “hERG current change (%, negative = inhibition) at 10uM” value is reported as -9.95%.
On to `CC(C)C(NS(=O)(=O)c1ccc2c(c1)OCCO2)C(=O)NCCc1ccccn1` (centres unmarked), for which the “hERG current change (%, negative = inhibition) at 10uM” value was 6.06%.
For the compound `Cc1nc2ccccn2c1C(=O)NC1CCCC1`, the “hERG current change (%, negative = inhibition) at 10uM” value is listed as 16.2%.
As to `Cl.O=C1c2ccccc2C(=O)N1CC#CCN1CCN(C2CCCCC2)CC1`, the “hERG current change (%, negative = inhibition) at 10uM” value worked out at -40.8%.
The same measure for `CSc1nc2ccccc2c(=O)n1Cc1ccc(F)cc1`: 15.4%; for `Cn1c(=O)n(CCCOc2ccc(Br)cc2)c2ccccc21`: -3.96%; for `CC(C)C(NC(=O)c1ccco1)C(=O)NCC(c1ccco1)N1CCCCC1` (centres unmarked): 20%.
Turning to `CCC(NC(=S)NC1CCCCC1)c1ccc(C(C)C)cc1` (centres unmarked), the “hERG current change (%, negative = inhibition) at 10uM” value is reported as 13.7%.
